The source made the active and inactive calls.
Key:
Albumin (Bos taurus) = Albumin (Bos taurus) (UniProt P02769); assay: compounds binding labelled BSA control protein – biochemical, small-molecule microarray, Alexa647 label, 635/667 nm fluorescence, artefact control for SMM control protein annotation, profiling panel (AID 1118); details: BSA-A647 binding, fluorescence 635 nm, higher = more signal;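 note: score merges 667 nm emission intensity and signal-to-noise per printed compound spot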
[1] = probe aXIP binding to arrayed compounds – biochemical, NeuroSMM set, 635/667 nm fluorescence, primary screen (AID 1119); details: small-molecule microarray, higher = more signal, called active from +8 up or from −8 down;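 note: probe is the protein aXip251-270 applied at 1 µg/mL to compound-printed slides; binding of probe to printed compounds measured as 667 nm fluorescence plus signal to noise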
[2] = probe aNOTCH3 binding on compound microarray – biochemical, small-molecule microarray, 635/667 nm fluorescence, primary screen (AID 1120); details: higher = more signal;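 note: probe is a biotin-tagged antibody raised against NOTCH3 rather than NOTCH3 protein; score merges spot fluorescence near 667 nm with spot signal to noise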
[3] = probe aNOTCH2 binding on compound microarray – biochemical, small-molecule microarray, 635/667 nm fluorescence, primary screen (AID 1121); details: higher = more signal;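 note: score merges feature fluorescence read at 667 nm with its signal to noise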
[4] = molecular target: Carbonic anhydrase 2 (Homo sapiens) (UniProt P00918); assay: compounds binding carbonic anhydrase 2 – biochemical, small-molecule microarray, Alexa647-labelled CAII, profiling panel (AID 1122); details: CAII-A647 binding fluorescence, higher = more signal
[5] = COS7 lysate on small-molecule microarray, probe aHis, 635 nm (AID 1123); details: COS7 cell lysate, fluorescence, higher = more signal;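 note: z-score combines 667nm fluorescence intensity with signal-to-noise per printed compound spot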
[6] = probe aLAP1 signal on lysate-treated microarray – cell lysate, small-molecule microarray, COS7 lysate, primary screen (AID 1124); details: probe aLAP1, fluorescence, higher = more signal;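 note: lysate comes from COS7 cells expressing LAP1 and is applied at 0.3 µg/mL; score merges spot fluorescence near 667 nm with signal-to-noise over triplicate slides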
Sam68 (KHDRBS1) = assay: compounds binding KHDRBS1 protein – biochemical, small-molecule microarray, 635 nm fluorescence, primary screen (AID 1125); details: higher = more signal;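 note: score merges 667 nm channel intensity with signal to noise over triplicate slides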
[7] = tested on: Chordin-like protein 2 (CHRDL2); assay: compounds binding chordin-like 2 – biochemical, small-molecule microarray, 635 nm fluorescence, primary screen (AID 1126); details: fluorescence 635 nm, higher = more signal;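 note: printed compound slides probed with Chrdl2 protein at 4 µg/mL for 1 h at 4 C; score merges 667 nm emission intensity with signal to noise over three replicate slides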
[8] = molecular target: Concanavalin-A (Canavalia ensiformis) (UniProt P02866); assay: compounds binding concanavalin A lectin – biochemical, small-molecule microarray, Alexa647 label, 635 nm, artefact control for SMM control protein annotation, primary screen (AID 1127); details: ConA-A647 binding fluorescence, higher = more signal;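 note: z combines 667 nm emission intensity with signal-to-noise across three replicate slides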
Sequence of Concanavalin-A (Canavalia ensiformis) (P02866 whole entry, looked up): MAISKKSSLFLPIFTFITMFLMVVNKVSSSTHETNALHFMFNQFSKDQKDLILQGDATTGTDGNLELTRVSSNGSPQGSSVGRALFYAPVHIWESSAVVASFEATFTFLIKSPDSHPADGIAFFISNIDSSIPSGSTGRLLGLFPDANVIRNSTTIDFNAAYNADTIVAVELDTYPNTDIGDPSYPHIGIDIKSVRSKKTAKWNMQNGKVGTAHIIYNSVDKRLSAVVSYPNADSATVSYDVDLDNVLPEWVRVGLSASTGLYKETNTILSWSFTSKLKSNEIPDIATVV

Sequence of Albumin (Bos taurus) (P02769 whole entry, looked up): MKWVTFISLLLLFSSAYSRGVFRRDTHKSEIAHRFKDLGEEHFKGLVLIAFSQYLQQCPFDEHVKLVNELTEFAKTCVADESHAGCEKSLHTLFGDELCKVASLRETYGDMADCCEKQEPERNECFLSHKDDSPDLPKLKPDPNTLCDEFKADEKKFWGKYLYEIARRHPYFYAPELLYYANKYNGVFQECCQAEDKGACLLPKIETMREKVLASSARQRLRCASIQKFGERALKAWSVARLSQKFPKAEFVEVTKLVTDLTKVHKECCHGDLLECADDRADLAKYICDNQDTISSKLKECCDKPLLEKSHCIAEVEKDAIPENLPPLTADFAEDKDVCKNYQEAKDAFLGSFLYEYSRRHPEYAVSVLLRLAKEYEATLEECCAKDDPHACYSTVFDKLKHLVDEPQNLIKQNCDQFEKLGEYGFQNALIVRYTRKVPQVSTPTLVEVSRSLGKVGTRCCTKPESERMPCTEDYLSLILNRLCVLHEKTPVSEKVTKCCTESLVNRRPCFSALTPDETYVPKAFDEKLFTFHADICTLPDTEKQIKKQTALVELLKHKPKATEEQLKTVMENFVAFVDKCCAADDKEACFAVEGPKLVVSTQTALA

Row | Compound | composite z-score (Albumin (Bos taurus)) | composite Z-score [1] | composite z-score [2] | composite z-score [3] | composite z-score [4] | composite z-score [5] | composite z-score [6] | composite z-score (Sam68 (KHDRBS1)) | composite z-score [7] | composite z-score [8]
1 | COc1ccccc1CN1C(=O)c2ccccc2[C@@]2(Cc3ccccc3N(C(C)C)C2=O)[C@@H]1c1ccc(CO)cc1 | 0.282 | 0.0371 (inactive) | -0.0581 | -0.117 | -0.0384 | 0.209 | 0.21 | -0.067 | -0.381 | 0.262
2 | CO[C@H]1COC(=O)[C@@H]2CCCN2C(=O)CC=C[C@@H](C)[C@H](OC)COC(=O)CC=C[C@@H]1C | -0.806 | 1.31 (inactive) | 0.0753 | -0.0931 | -0.235 | -0.0693 | 0.0482 | 1.28 | 1.38 | -1.28
3 | CCOC(=O)[C@H](Cc1ccccc1)NC(=O)CCC1CC(OC(=O)NCc2ccc3c(c2)OCO3)CC2(CCCC(COC(=O)NCC(c3ccccc3)c3ccccc3)O2)O1 (stereo not given in full) | 0.48 | -0.718 (inactive) | 0.17 | -0.11 | 0.28 | 0.86 | 0.0713 | 1.32 | 0.226 | 0.329
4 | CCOC(=O)[C@H](Cc1ccccc1)NC(=O)CCC1CC(OC(=O)NCc2ccc3c(c2)OCO3)CC2(CCCC(COC(=O)NCc3cccc(C(F)(F)F)c3)O2)O1 (stereo not given in full) | -0.0075 | -0.944 (inactive) | 0.0224 | -0.123 | -0.106 | 0.287 | -0.0375 | 0.843 | 0.393 | 0.546
5 | COC(=O)c1c(CC[C@@H](CO)NC(=O)N[C@H](Cc2ccccc2)Cn2cc(-c3ccccc3N)nn2)oc(C(C)=O)c1C(=O)OC | 0.484 | -0.202 (inactive) | 0.237 | 0.115 | 0.0874 | 1.31 | 0.481 | 0.938 | 0.509 | -0.0831
6 | COC(=O)C1=C(C)N(Cc2ccccc2)[C@]23O[C@](C(=O)OC)(C(=O)N2[C@@H]1c1ccccc1)[C@H]1CCOC(=O)[C@H]13 | 0.735 | 0.493 (inactive) | -0.0587 | -0.131 | 0.0198 | -0.12 | 0.21 | -0.0775 | 0.702 | 0.0349
7 | COCCCNC(=O)[C@@]1(C)c2ccccc2C(=O)N(Cc2ccc(OC(F)(F)F)cc2)[C@H]1c1ccc(CO)cc1 | -0.881 | -0.17 (inactive) | -0.271 | -0.0836 | 0.174 | 0.125 | 0.884 | -1.22 | -0.654 | -0.836
8 | CC(=O)OC[C@H]1O[C@H](CC=NOC[C@@H](C)[C@H](OCc2ccccc2)C(C)C)C=C[C@@H]1OC(C)=O | -0.428 | 0.156 (inactive) | -0.0773 | -0.11 | -0.253 | 0.043 | -0.223 | 0.377 | 0.186 | -0.182
9 | C[C@@H]1CCC2C(=O)N(Cc3ccccc3)C[C@@H](O)CN2[C@H]1c1ccc(Br)cc1 (stereo not given in full) | 0.33 | 0.0923 (inactive) | -0.0362 | -0.176 | 0.375 | 0.669 | -0.0066 | 0.621 | 0.374 | 0.646
10 | COC(=O)[C@@]1(Cc2ccc(F)cc2)[C@H]2c3cc(C(=O)N(C)C)n(Cc4ccc(OC)c(OC)c4)c3C[C@H]2CN1C(=O)c1ccccc1 | 0.378 | 0.206 (inactive) | 0.194 | 0.265 | 0.866 | 0.383 | -0.253 | -0.309 | 0.106 | -0.189
11 | COc1ccc(O[C@H]2C=C[C@@H](c3ccccc3)O[C@@H]2CON=C[C@@H](C)[C@H](OCc2ccccc2)C(C)C)cc1 | -0.136 | -0.236 (inactive) | -0.245 | -0.198 | -0.89 | -0.53 | -0.419 | -1.67 | -0.163 | -0.409
12 | CN1C(=O)C2C=CC(C(O)c3ccc(Br)cc3)N(N(c3ccccc3)c3ccccc3)C2C1=O (stereo not given) | 0.296 | 0.49 (inactive) | -0.0003 | -0.0976 | 0.106 | 1.04 | -0.068 | 0.676 | -0.815 | 0.951
13 | CCOC(=O)[C@H](Cc1ccccc1)NC(=O)CCC1CC(OC(=O)NCc2ccc3c(c2)OCO3)CC2(CCCC(COC(=O)NCc3ccccc3)O2)O1 (stereo not given in full) | 0.3 | 0.255 (inactive) | 0.0437 | -0.0728 | 0.373 | 0.248 | 0.0766 | 1.06 | 0.261 | 0.915
14 | COC(=O)[C@H](C)NC(=O)CCC1CC(OC(=O)NCCc2ccc(F)cc2)CC2(CCCC(COC(=O)NCCc3ccc(Cl)cc3)O2)O1 (stereo not given in full) | -0.167 | 0.65 (inactive) | 0.0573 | -0.0261 | 0.0606 | 0.925 | 0.0391 | 1.07 | 1.09 | 0.925
15 | COc1ccc([Si](C)(C)[C@@H]2[C@@H](CC(=O)N3CCC[C@H]3CO)O[C@]3(C(=O)N(Cc4cccc(N5CCC5=O)c4)c4ccccc43)[C@H]2C)cc1 | 0.263 | 0.188 (inactive) | 0.239 | -0.0288 | 0.14 | 2.25 | 0.317 | 1.31 | 0.453 | 0.811
16 | COC(=O)CC=C[C@H](C)[C@@H](OCc1ccccc1Br)C(C)C | -0.0311 | -0.0469 (inactive) | -0.0343 | -0.113 | -0.279 | 0.164 | 0.0326 | -0.385 | 0.382 | 0.112
17 | CC(C)CON=C1C[C@@H](O)[C@@H](O)[C@@H]2[C@@H]3C(=O)N(Cc4ccccc4)C(=O)[C@@H]3CC[C@@H]12 | 0.0737 | 0.156 (inactive) | -0.0679 | -0.153 | -0.111 | -0.137 | -0.0468 | 0.631 | 0.716 | -0.0393
18 | COCCOC(=O)N1C(=O)[C@@]2(c3cc(C#CC4(O)CCCCCC4)ccc31)[C@H](c1ccc(OCCO)cc1)N1[C@H](c3ccccc3)[C@H](c3ccccc3)OC(=O)[C@H]1[C@@H]2C(=O)NC[C@H](O)c1ccccc1 | 0.203 | -0.317 (inactive) | 0.0039 | -0.115 | 0.367 | 1.71 | 0.288 | 1.29 | -0.0516 | 1.12
19 | COc1ccc(O[C@@H]2[C@H](O)CO[C@H]2C=CC#Cc2ccccc2)cc1 | -0.0002 | 0.497 (inactive) | -0.166 | -0.171 | 0.177 | 0.297 | 0.0594 | -0.016 | 0.229 | -0.301
20 | CCN1C(=O)[C@H]2[C@H]3[C@H](O)[C@H](O)CC(=NOC[C@@H](C)[C@H](OCc4ccccc4)C(C)C)[C@@H]3CC[C@H]2C1=O | 0.665 | 0.0576 (inactive) | -0.152 | -0.131 | -0.0205 | 0.276 | -0.504 | 0.614 | -0.13 | -0.223
21 | CC(C)C[C@@H]1NC(=O)[C@H]2C[C@@H](C(=O)O)[C@@H](c3ccc(O)cc3)N2C1=O | 0.111 | -0.2 (inactive) | -0.0311 | -0.0586 | 0.419 | 0.666 | -0.79 | 0.62 | 0.51 | 0.684
22 | Cc1ccc(S(=O)(=O)N[C@@H]2COC(=O)[C@H](C)COC(=O)CC=C[C@H]2C)cc1 | -0.601 | -0.186 (inactive) | -0.224 | -0.0817 | -0.271 | -0.32 | -0.7 | 0.0715 | 1.23 | -0.0405
23 | CCCNC(=O)OC[C@H]1O[C@H](CCON=C2[C@H]3CCn4c(=O)n(-c5ccccc5)c(=O)n4[C@H]3[C@H](O)[C@@H]3O[C@H]23)C=C[C@@H]1Oc1ccc(OC)cc1 | 0.704 | 2.63 (inactive) | -0.0377 | -0.0444 | 0.167 | 0.73 | 0.587 | 0.522 | 0.318 | 0.216

Reference: PubChem BioAssay
